The values that follow come from PubChem BioAssay AID1347426 (Functional Genomics Laboratory (NCATS/FGL), 2020).

Out of some 31,000 sequences screened, about 1,400 (4.5%) were called active. This is one part of a sample in which actives are shown more often than they occur. Values without a mark were called inactive.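 Rule for the calls: active = median seed-adjusted z-score above 1 or below -1; inactive = the rest.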

The test is described as follows: Novel Modifiers of Survival Motor Neuron (SMN) Protein: Gene Identification via Genome-wide siRNA Screen.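 Note: luminescence tracks full-length SMN protein made from the SMN2 reporter.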 Particulars: HEK293T SMN2-luciferase reporter, siRNA knockdown, 72 h; actives lie on both sides. The text has this: Spinal muscular atrophy (SMA) is the most common neuromuscular autosomal recessive disorder and one of the leading genetic causes of infant death. SMA results from mutations inducing loss of function or deletion in the survival of motor neuron-1 gene (SMN1), leading to deficiency of the survival motor neuron (SMN) protein. Although a second nearly identical gene, SMN2, is retained in humans, its expression primarily produces an aberrantly spliced isoform that is largely unstable and quickly degraded. We performed a genome-wide RNAi screen using a cell-based reporter assay to identify genes and pathways that modulate SMN protein stability. The screen identified over 200 genes that led to the greatest increase or decrease in luciferase expression.
Using HEK293T cells stably expressing a luciferase reporter that combines the promoter and splicing based cassettes in tandem with the major portion of the native SMN2 cDNA with luciferase, we performed a genome-wide RNAi screen to identify modulators of SMN protein levels. Luciferase is expressed when full-length SMN protein is generated with luminescence signal proportional to SMN protein levels. Our luciferase-based reporter assay was used to screen Ambion Silencer Select Human Druggable Genome siRNA library (10418 genes, 3 unique siRNAs per gene) using lipid-based reverse transfection.
Briefly, 1 pmol of each siRNA was spotted to a well of a 384-well plate (Corning, Corning, NY) and 20 microL of serum-free DMEM containing […] of Lipofectamine RNAiMax (Life Technologies, Carlsbad, CA) was then added to each well. Transfected cells were maintained at 37 degrees C in 5% CO2 for 72 hours, 20 microL of ONE-Glo Reagent (Promega) was added to wells for luciferase quantification. Raw luminescence reads were normalized to Ambion(R) Silencer(R) Negative Control #2 siRNA, then log10 transformed. A robust statistical measure of median absolute deviation (MAD) to standardize siRNA activities from each screen. Common Seed Analysis was used to help prioritize clean hits as opposed to those appearing to arise from seed based off-target effects. Candidate modulators were defined as the genes having a MAD score greater than 1.0 or less than -1.0.
On the technique in general: In a reporter assay the amount or activity of a reporter protein is the signal.
With CAUCAAAACUUGGAGAGCATT against FN3K, the median seed-adjusted z-score was -0.508. The value for GGAAGAAUAUGUUUAGAUATT against UBE2N was 0.995. Regarding CAUGCAGCCUUAAGCCUCATT against ILKAP, the median seed-adjusted z-score was 0.

Consider CAGGCUACAGUGAACAGAATT against GNL1, for which the median seed-adjusted z-score is 0.154.

As for CACUUGGAGUGGUGAAUCATT against NCL, the median seed-adjusted z-score was 1.33 (active).

Regarding GAAUCAUAAUCGCUCCUUUTT against SPRR1A, the median seed-adjusted z-score is -0.0536. The value for GAAUCGCAAGGAUAUGAUATT against MSH2 was 0; that for CCCAUAAUAUCAUUGAGAATT against SREBF2 was -0.606; that for CCAAGAAACUAACACGCUATT against PFKFB2 was 0.311. The value for AGGAGACUCUUUGCUACAATT against MRGPRX1 was -0.188. Regarding GAGAUAGACUUGCUGAGCATT against TRIP6, the median seed-adjusted z-score was 1.03 (active). Then GGAUGCACUUCUAAACUCATT against AKR1D1, with 0.211. Then GCAUAUCUUCUAACUUGCATT against EVI1, with 0; and AGAAGAUCCGAAAGAAAUATT against GABARAP, with 0.418; and ACAUCUCCGAAAUCGCCUATT against SLC2A8, with -0.105. Take GGAUAGUUACUGACCGGGATT against NCL: the median seed-adjusted z-score is 1.33 (active). Then AGAUCGACAAGAUGCAAGATT against FOXN1, with 0.226; and GCCUCAGAGUUCACGGACATT against ROBO4, with -0.431.

For CCAGUGCUGUCAGUACGAUTT against LY6G5B, the median seed-adjusted z-score is -1.29 (active).

With AGAAUCGUGUGGAAAAAGATT against PARK7, the median seed-adjusted z-score is -0.357. The value for CCUCAACAGUGUCUACAUUTT against LYL1 was -0.118. For the sequence GGACCAAGCCCUAAAGGAATT against 4-Sep, the median seed-adjusted z-score was -0.0124. On to GCCUCUACCUCUUCGAAAATT against CLEC11A, for which the median seed-adjusted z-score is -1.1 (active). Then GUGUGAUGAUAUUCGAAAATT against SGPP1, with 0.0859; and CGGUGUGAAGAUGAUCUAATT against DNAJC24, with -0.0166; and GAUACGUUCUGCAAUGUUATT against EPYC, with 0.00264.

With GAGCCUGACUCAGUCUUUATT against AQP9, the median seed-adjusted z-score was -0.192. With GCUAUGUCAUCACUACCAATT against KCNAB3, the median seed-adjusted z-score was 0.0697. The value for AGGAUAUUGUGAUUCAGCATT against POLR2G was -4.19 (active); that for GCUAACCACUUGGAAGAUATT against PRMT7 was 0.204.
